Consider 50 sequences from the supplement of paper PMC10338343.

± gives the standard deviation. Where only a bound is given, the exact number is not on record here.

Test [1] has as its system MILI (PIWIL2) piRISC loaded with piRNA #1 (26 nt). As to the kind of experiment: pre-steady-state target cleavage rate (min^-1); guide: piRNA #1 5'p-UGAGGUAGUAGGUUGUAUAGUAUCCA; higher = faster piRNA-guided slicing of the target. The note with it: auxiliary factor: 500 nM mouse GTSF1. In a few lines:
(§1)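 Using HEPES–potassium acetate buffer at 33 °C, 1 nM active affinity-purified piRISC with a single synthetic guide was mixed with 0.1 nM transcribed, DNA-blocked target RNA library for 0–8 or 0–960 min, with or without 500 nM GTSF1 partner protein. Uncleaved targets were sequenced and normalised to depth and to weakly complementary targets, and three trials were pooled with k3 capped at 0.0001 min^-1. A burst-and-steady-state fit gave the pre-steady-state cleavage rate.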

The test system of test [2] is EfPiwi piRISC loaded with piRNA #1 (26 nt). As to the kind of experiment: pre-steady-state target cleavage rate (min^-1); auxiliary factor: 500 nM Ephydatia muelleri Gtsf1; guide: piRNA #1 5'p-UGAGGUAGUAGGUUGUAUAGUAUCCA; MIWI and MILI are mouse PIWI proteins and EfPiwi is from a freshwater sponge; tags in brackets are library labels; higher = faster piRNA-guided slicing of the target. The method, boiled down: as §1

As to GGAGAGGAUACUAUACAACCUGACUACCUCA, the “pre-steady-state target cleavage rate” value was determined as 0.00367 ± 0.0024 in test [1] and 0.00442 ± 0.0022 in test [2].

In the case of GGAGAGGAUACUUUUCAACCUACUACCUCA, the “pre-steady-state target cleavage rate” value amounted to 0.145 ± 0.011 in test [1] and 0.00409 ± 0.004 in test [2].

Turning to GGAGAGGAUACUAUACAACCCUACUACCUCA, the “pre-steady-state target cleavage rate” value in test [1] turned out to be 0.0028 ± 0.0028; in test [2], 0.00598 ± 0.0032.

In the case of GGAGAGGAUACGAUACAACCUACUACCUCA, the figures for the “pre-steady-state target cleavage rate” value in test [1] and in test [2] were 0.166 ± 0.011 and 0.00899 ± 0.0037, respectively.

Turning to GGAGACGAUACAAUACAACCUACUACCUGA, the figures for the “pre-steady-state target cleavage rate” value in test [1] and in test [2] were 0.116 ± 0.015 and 0.0025 ± 0.0015, respectively.

As to GGAGACGACACUAUACAACCUACUACCUCA, the results for the “pre-steady-state target cleavage rate” value in test [1] and in test [2] were 0.214 ± 0.025 and 0.114 ± 0.038, respectively.

Regarding GGAGUGGAUACUAUACAAGCUACUACCUGA, the “pre-steady-state target cleavage rate” value turned out to be 0.0875 ± 0.014 in test [1] and 0.00454 ± 0.0019 in test [2].

In the case of GGAGUGCAUACUAUACAACCUACUACCACA, the “pre-steady-state target cleavage rate” value in test [1] was found to be 0.124 ± 0.013; in test [2], 0.00342 ± 0.0028.

For the sequence GGAGAGGUAUACUAUACAACCUACUACCUCA, the “pre-steady-state target cleavage rate” value was found to be 0.111 ± 0.0086 in test [1] and 0.0588 ± 0.023 in test [2].

With GGAGUGGAUACUAUACAACCUACUACUUCA, the figures for the “pre-steady-state target cleavage rate” value in test [1] and in test [2] were 0.103 ± 0.0082 and 0.104 ± 0.042, respectively.

Consider GGAGACCAUACUAUACAACCUACUGACCUCA, for which the “pre-steady-state target cleavage rate” value worked out at 0.0765 ± 0.017 in test [1] and 0.0102 ± 0.0061 in test [2].

On to GGAGACGAUUCUAUACAACCUACUACCUCA, for which the “pre-steady-state target cleavage rate” value amounted to 0.209 ± 0.013 in test [1] and 0.0774 ± 0.03 in test [2].

In the case of GGAGACCAUACUAUACAACCUACUACCUA, the “pre-steady-state target cleavage rate” value in test [1] stood at 0.125 ± 0.016; in test [2], 0.0149 ± 0.0065.

Consider GGAGUGGAUACUAUACAACUACUACCUCA, for which the “pre-steady-state target cleavage rate” value in test [1] turned out to be 0.0608 ± 0.0047; in test [2] it was 0.00835 ± 0.0039.

Regarding GGAGACCAUACUAUACAACGUAGUACCUCA, the figures for the “pre-steady-state target cleavage rate” value in test [1] and in test [2] were 0.0119 ± 0.0033 and 0.00264 ± 0.0023, respectively.

For GGAGAGGCAUACUAUACAACCUACUACCUCA, the “pre-steady-state target cleavage rate” value in test [1] stood at 0.177 ± 0.014; in test [2], 0.0477 ± 0.017.

Consider GGAGACCUAACUAUACAACCUAGUUCCUCA, for which the “pre-steady-state target cleavage rate” value in test [1] worked out at 0.00721 ± 0.0051; in test [2] it was 0.00297 ± 0.0025.

On to GGAGACCAUACUUAUACAACCUACUACCUCA, for which the entries for the “pre-steady-state target cleavage rate” value in test [1] and in test [2] were 0.132 ± 0.016 and 0.0757 ± 0.028, respectively.

As for GGAGACGUUACUAUACAACCUACUACCUGA, the “pre-steady-state target cleavage rate” value in test [1] worked out at 0.102 ± 0.016; in test [2] it was 0.00573 ± 0.0022.

Regarding GGAGUGGAUACUAUACAACCAACUACCACA, the “pre-steady-state target cleavage rate” value in test [1] turned out to be 0.00424 ± 0.0025; in test [2], 0.00391 ± 0.0018.

Regarding GGAGAGGAUGCUAUACAACCUACUACCUCA, the “pre-steady-state target cleavage rate” value stood at 0.151 ± 0.018 in test [1] and 0.00971 ± 0.006 in test [2].

Take GGAGUGGUUACUUUACAACCUACUACCUCA: the “pre-steady-state target cleavage rate” value stood at 0.162 ± 0.0089 in test [1] and 0.00342 ± 0.0031 in test [2].

With GGAGUGGAUACUAUACAACAUACUACCUCA, the “pre-steady-state target cleavage rate” value in test [1] is 0.0845 ± 0.0098; in test [2], 0.00987 ± 0.0037.

Consider GGAGACCAUACUAAACAACCUACUACCUCA, for which the “pre-steady-state target cleavage rate” value in test [1] worked out at 0.153 ± 0.016; in test [2], 0.0127 ± 0.0048.

Consider GGAGUGGAUACUAUACAUCCUACUUCCUCA, for which the figures for the “pre-steady-state target cleavage rate” value in test [1] and in test [2] were 0.0127 ± 0.0032 and 0.00326 ± 0.0017, respectively.

Take GGAGAGGAUACUAAACAACGUACUACCUCA: the “pre-steady-state target cleavage rate” value was 0.013 ± 0.0022 in test [1] and 0.00367 ± 0.002 in test [2].

GGAGACGUUACUAUACAACCUUCUACCUCA: the “pre-steady-state target cleavage rate” value in test [1] worked out at 0.00861 ± 0.0028; in test [2], 0.00871 ± 0.0043.

Turning to GGAGACCAAACUAUACAACGUACUACCUCA, the “pre-steady-state target cleavage rate” value in test [1] was found to be 0.0124 ± 0.0071; in test [2] it was 0.00528 ± 0.0034.

Regarding GGAGACCUUACUAUACAACCUCCUACCUCA, the “pre-steady-state target cleavage rate” value in test [1] was found to be 0.0597 ± 0.01; in test [2], 0.00545 ± 0.003.

Consider GGAGAGGAUACUAUACAACCACUACCUCA, for which the results for the “pre-steady-state target cleavage rate” value in test [1] and in test [2] were 0.00782 ± 0.0025 and 0.00549 ± 0.0026, respectively.

Consider GGAGAGGAUACUAUACAACUACUACCUCA, for which the “pre-steady-state target cleavage rate” value in test [1] turned out to be 0.0329 ± 0.0041; in test [2] it was 0.00869 ± 0.0042.

GGAGACGAUACAAUACAUCCUACUACCUCA: the “pre-steady-state target cleavage rate” value in test [1] turned out to be 0.312 ± 0.016; in test [2], 0.00286 ± 0.0019.

On to GGAGUCGAUUCUAUACAACCUACUACCUCA, for which the “pre-steady-state target cleavage rate” value in test [1] was determined as 0.182 ± 0.01; in test [2] it was 0.00723 ± 0.0043.

As to GGAGUGGAUACUAAUACAACCUACUACCUCA, the results for the “pre-steady-state target cleavage rate” value in test [1] and in test [2] were 0.135 ± 0.0082 and 0.08 ± 0.032, respectively.

Regarding GGAGUGGAUACUAUACAUCGUACUACCUCA, the “pre-steady-state target cleavage rate” value was found to be 0.0624 ± 0.0061 in test [1] and 0.0051 ± 0.0023 in test [2].

As to GGAGACCUUACUAUACAACCUAGUACCUCA, the figures for the “pre-steady-state target cleavage rate” value in test [1] and in test [2] were 0.0616 ± 0.011 and 0.00384 ± 0.0019, respectively.

Take GGAGACCUAUGAUAUGAACCUACUACCCCA: the “pre-steady-state target cleavage rate” value in test [1] and in test [2] was below 0.0001 in each case.

For GGAGAGGAUACUAUACAACCUAAUACCUCA, the “pre-steady-state target cleavage rate” value came out at 0.0575 ± 0.01 in test [1] and 0.00595 ± 0.0025 in test [2].

With GGAGUGGAUACUAUACAACCUACUAUCCUCA, the figures for the “pre-steady-state target cleavage rate” value in test [1] and in test [2] were 0.05 ± 0.0077 and 0.00685 ± 0.0028, respectively.

Turning to “GGAGACCUAUGUAUACAACCUACUACCUCA [g2:g19:cont:t1A]”, the “pre-steady-state target cleavage rate” value in test [1] was 0.0765 ± 0.012; in test [2] it was 0.00649 ± 0.0034.

With GGAGACCAAUCUAUACAACCUACUACCUCA, the entries for the “pre-steady-state target cleavage rate” value in test [1] and in test [2] were 0.117 ± 0.02 and 0.0121 ± 0.0056, respectively.

Regarding GGAGUGCAUACUAUUCAACCUACUACCUCA, the “pre-steady-state target cleavage rate” value was 0.182 ± 0.011 in test [1] and 0.00471 ± 0.0042 in test [2].

As for GGAGAGGAUACUAUACAACCUCCUACCUCA, the results for the “pre-steady-state target cleavage rate” value in test [1] and in test [2] were 0.0496 ± 0.0063 and 0.0065 ± 0.0026, respectively.

On to GGAGAGGAGACUAUACAACCUACUACCUCA, for which the entries for the “pre-steady-state target cleavage rate” value in test [1] and in test [2] were 0.25 ± 0.052 and 0.0151 ± 0.0058, respectively.

As for “GGAGACGAUACUAUACAACCUACUACCUCG [g2:g24:cont:t1G]”, the “pre-steady-state target cleavage rate” value came to 0.183 ± 0.014 in test [1] and 0.115 ± 0.037 in test [2].

Take GGAGUGGAUACAUAACAACCUACUACCUCA: the entries for the “pre-steady-state target cleavage rate” value in test [1] and in test [2] were 0.113 ± 0.0099 and 0.00683 ± 0.0044, respectively.

For the sequence GGAGACCAUAGUAUACAACCUACUACGUCA, the entries for the “pre-steady-state target cleavage rate” value in test [1] and in test [2] were 0.0462 ± 0.0097 and 0.00463 ± 0.0028, respectively.

Turning to GGAGAGGAAACUAUACAACCUACUAGCUCA, the “pre-steady-state target cleavage rate” value in test [1] turned out to be 0.0535 ± 0.019; in test [2], 0.00276 ± 0.0019.

As to GGAGAGGAUACUAUACAUCCUACUUCCUCA, the “pre-steady-state target cleavage rate” value turned out to be 0.0107 ± 0.0033 in test [1] and 0.00317 ± 0.0017 in test [2].

With GGAGAGCAUACUAUACAACCUACUACGUCA, the “pre-steady-state target cleavage rate” value in test [1] worked out at 0.112 ± 0.017; in test [2], 0.00351 ± 0.0025.
